“And” between values parts separate entries of the source, which are not always exact repeats. Identical values can stand only once. Hit rate of the full screen: of about 290,000 compounds, about 1,800 (0.62%) were called active. Cut-off read from the data, not from the text of the source: active = inhibition above about 50%; inactive = the rest. What follows is part of a selection rich in actives, with near analogues and random picks from the rest.
experiment: inhibition of NOD2-driven NF-kB reporter – cell-based, luminescence, uHTS, HEK293 (AID 1566); details: HEK293 NOD2/NF-kB luciferase reporter, at 4 µM, active compounds read high

Row | Structure (SMILES) | inhibition
1 | CN1CCN(CC(=O)Nc2ccccc2Oc2ccccc2)CC1 | 15.7% (inactive)
2 | COc1ccccc1Cn1c(=S)[nH]c2cc(C(=O)NCCN(C)C)ccc2c1=O | 20.6% (inactive)
3 | Cc1ccc(-c2nc3n(n2)Cc2ccccc2-3)cc1 | -79.2% (inactive)
4 | Cn1ccnc1C(=O)c1ccc(S(=O)(=O)N2CCCC2)cc1 | 14.8% (inactive)
5 | Cc1ccc2nc(NC(=O)CCCC(=O)O)sc2c1 | 54.8% (active)
6 | COc1ccccc1C(=O)NCCC(=O)NCCOc1ccccc1 | 16.2% (inactive)
7 | Cc1occc1-c1nnc(SCC(=O)NCC2CCCO2)n1C (stereo not given) | 8.4% (inactive)
8 | COc1cc(NC(=O)c2cccs2)c(C(=O)OCC(=O)c2cc(C)n(-c3ccc(F)cc3)c2C)cc1OC | 9.1% (inactive)
9 | CCc1cc(=O)oc2cc(C)cc(OCC(=O)C(C)(C)C)c12 | 8.9% (inactive)
10 | Cc1ccsc1/C=N/NC(=O)C1CC(=O)N(c2ccc(F)cc2)C1 (stereo not given) | 16.6% (inactive)
11 | O=C(NC1=C(NC2CCS(=O)(=O)C2)C(=O)c2ccccc2C1=O)c1ccccc1 (stereo not given) | 73.2% (active)
12 | CN1C(=O)C2(C(C#N)=C(N)N(c3ccc(Cl)cc3)C3=C2C(=O)CC(C)(C)C3)c2ccccc21 (stereo not given) | 5.6% (inactive)
13 | COc1ccccc1N1CCN(C(=O)C2CCN(S(=O)(=O)c3ccc4c(c3)CC(C)N4C(=O)C3CC3)CC2)CC1 (stereo not given) | 27% (inactive)
14 | CCN(CC)C(=O)CNc1ccc(C(F)(F)F)cc1[N+](=O)[O-] | 4.7% (inactive)
15 | COC(=O)c1cccc(Cn2c(Cl)c(/C=N/Nc3ccccc3C)sc2=O)c1 | 10.1% (inactive)
16 | Cc1cccc2sc(NC(=O)CSc3nnnn3C)nc12 | -7% (inactive)
17 | Clc1ccc(/C=N/Nc2nnc(-c3ncc[nH]3)c3ccccc23)cc1 | -40.1% (inactive)
18 | O=C(Cc1ccc(Cl)cc1)Nc1ccccc1Sc1ccccc1 | 0.7% (inactive)
19 | COCCn1c(C)cc(C2=NNC(=NC(C)(C)C)SC2)c1C | 4.6% (inactive)
20 | CCc1c(C)nc2c(Br)cccc2c1SCCC#N | 10.1% (inactive)

Row | Structure (SMILES) | inhibition
21 | CN(Cc1cccnc1)C(=O)c1cc(COc2ccc3c(c2)CCCC3)on1 | -14.6% (inactive)
22 | CCOC(=O)c1ccc(NC(=O)c2ccc(NC(=O)C3CCCO3)cc2)cc1 (stereo not given) | 51.3% (active)
23 | COc1ccc2c(c1)cc(C(=O)N[C@H](C(=O)N1CCC(C(=O)O)CC1)C(C)C)n2C | -3.6% (inactive)
24 | O=c1cc(O)nc(SCc2ccccc2)n1-c1ccccc1 | 13.3% (inactive) and 9.4% (inactive)
25 | COc1ccc(-c2nc(CN3CCN(c4ccccc4OC)CC3)c(C)o2)cc1 | 1.8% (inactive)
26 | CCS(=O)(=O)C1=NN2C(=N)/C(=C\c3ccc(OS(=O)(=O)c4ccccc4)c(OC)c3)C(=O)N=C2S1 | 12.5% (inactive)
27 | CC(C)CC(N)c1cn([C@@H](CCC(=O)O)C(=O)N2CCNCC2)nn1 (stereo not given in full) | -7.7% (inactive)
28 | COc1ccc(-n2c(C)cc(/C=C3\SC(=S)NC3=O)c2C)cc1 | -195% (inactive)
29 | Cc1c(/C=N/NC(=O)c2ccc(O)cc2)c2ccccn2c1C(=O)c1ccc(F)cc1 | 7% (inactive)
30 | CC(C)CCNC(=O)c1cc(S(=O)(=O)N2CCc3ccccc32)cn1C | 26.2% (inactive)
31 | Cc1cc(C)c(N=C2C(=O)Nc3ccccc32)c(C)c1 | 22.5% (inactive)
32 | Cc1cc(-c2csc(N)n2)c(C)n1Cc1ccco1 | 1.7% (inactive)
33 | COCCn1c(C)cc(C(=O)COc2cccnc2[N+](=O)[O-])c1C | 4.6% (inactive)
34 | COc1cccc(CNC(=O)C2CCC(=O)N(C3CC3)C2)c1OC (stereo not given) | -2.5% (inactive)
35 | O=C(Nc1c(-c2ccccc2)nc2ccccn12)c1ccccc1 | 3.9% (inactive)
36 | Cc1ccc(C)c(C(=O)CN2C(=O)c3ccccc3S2(=O)=O)c1 | -15% (inactive)
37 | Cc1cc(C)nc(SCC(=O)Nc2ccnc3ccccc23)n1 | 50.5% (active)
38 | CCOCCCNS(=O)(=O)c1ccc(NC(=O)c2ccccc2)cc1 | 11.3% (inactive)
39 | C[C@]12CCC3C(CC[C@H]4CC(O)CC[C@]34C)C1CC/C2=N/NC(=O)c1ccncc1 (stereo not given in full) | -5.7% (inactive)
40 | Cc1ccc(C(=O)NC(=S)NNS(=O)(=O)c2ccc(C)cc2)cc1 | 7.8% (inactive)

Row | Structure (SMILES) | inhibition
41 | CC(CC(=O)Nc1nncs1)c1ccccc1 (stereo not given) | 20.2% (inactive)
42 | CC(C)Cc1nc(N2CCN(C(=O)c3ccco3)CC2)c(C#N)c2c1CCC2 | 13.3% (inactive)
43 | COC(=O)Cc1ccc(NC(=O)c2ccc(NC(=O)c3ccco3)cc2)cc1 | 0.9% (inactive)
44 | Cc1nnc(SCC(=O)Nc2cccc([N+](=O)[O-])c2)n1CC1CCCO1 (stereo not given) | 2.2% (inactive)
45 | CCC(C)c1cc(S(=O)(=O)N2CCOCC2)ccc1OC (stereo not given) | -10.6% (inactive)
46 | COc1ccc(-c2ccc3ccccc3n2)cc1 | -226% (inactive)
47 | C=CCN=C1NN=C(c2ccc3c(c2)OCCO3)CS1 | 37.7% (inactive)
48 | CCOC(=O)N1CCN(C(=O)c2ccc3c(c2)NC(=O)/C(=C/c2ccccc2)S3)CC1 | 9.6% (inactive)
49 | Cc1nc(N/N=C/c2ccccn2)sc1C | 56.9% (active)
50 | Cc1csc2c(N3CCN(C(=O)Nc4ccc(OC(F)(F)F)cc4)CC3)ncnc12 | 10.4% (inactive)
51 | Nc1cccc(Oc2ccc3c(c2)C(=O)NC3=O)c1 | -12.7% (inactive)
52 | c1ccc(-c2noc(-c3ccncc3)n2)nc1 | -43.2% (inactive)
53 | O=C1CC(N2CCN(C/C=C/c3ccccc3)CC2)C(=O)N1Cc1cccs1 (stereo not given) | 7.5% (inactive)
54 | CCCCc1ccc(NC(=S)NCCc2ccc(S(N)(=O)=O)cc2)cc1 | 24.9% (inactive)
55 | CC(C)N=c1scc(-c2cccs2)n1/N=C/c1ccc(O)c(O)c1O | -1.3% (inactive)
56 | Cc1sc2ncnc(NCCc3ccc(S(N)(=O)=O)cc3)c2c1C | 55.7% (active)
57 | COc1ccc(-n2ncc3c(NC(C)C)ncnc32)cc1 | 13.8% (inactive)
58 | Cc1cc(C=C2C(=O)c3ccccc3C2=O)c(C)n1-c1cccc(C(=O)O)c1 | -11.1% (inactive)
59 | CC(C)(C)c1cc(-c2n[nH]c(=S)n2-c2ccc(Cl)cc2)n[nH]1 | 6.2% (inactive)
60 | CCOC(=O)c1c(C)n(C)c2ccc(OCC(O)CN3CCN(C)CC3)cc12 (stereo not given) | -0.5% (inactive)

Reference: PubChem BioAssay AID1566 (Sanford-Burnham Center for Chemical Genomics, 2009)
